Results: the supplement of paper PMC9950053
Structures can show the parent of a compound that is named as a salt.

These compounds were tested on Danio rerio larvae (5 dpf) (assay: 1-h baseline activity (% time moving, periods 1-6) minus DMSO control (percentage points); higher = more locomotor activity than DMSO larvae). Conditions: 10 µM; exposure time: 3 h pre-incubation + 3 h imaging.
Protocol: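 Wild-type 5 dpf zebrafish larvae (n=48 per drug, 96-well plates, 28.5 °C) were exposed to Tocris FDA-approved library compounds at 10 µM (0.1% DMSO) for 3 h before and 3 h during imaging. Images were taken every 6 s during visual (moving coloured lines) and acoustic stimuli, and larvae were tracked with the DeepLabCut-based Z-LaP Tracker. Each behavioural measure is the treated-group mean minus the DMSO vehicle control mean (n=844), in percentage points. This mapping covers compounds with 4-character plate codes.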

| SMILES | 1-h baseline activity |
| --- | --- |
| Cc1c(-c2ccc(O)cc2)n(Cc2ccc(OCCN3CCCCCC3)cc2)c2ccc(O)cc12 [Bazedoxifene acetate] | -14.5 |
| Nc1nc(Cl)nc2c1ncn2[C@@H]1O[C@H](CO)[C@@H](O)[C@@H]1F [Clofarabine] | -5.31 |
| CCc1ccc(CCOc2ccc(CC3SC(=O)NC3=O)cc2)nc1 (stereo not given) [Pioglitazone hydrochloride] | -7.48 |
| Cc1nnc(C(C)C)n1C1C[C@H]2CC[C@@H](C1)N2CC[C@H](NC(=O)C1CCC(F)(F)CC1)c1ccccc1 (stereo in doubt) [Maraviroc] | -3.33 |
| CCN(Cc1ccncc1)C(=O)C(CO)c1ccccc1 (stereo not given) [Tropicamide] | -5.81 |
| CCCc1nc(C(C)(C)O)c(C(=O)O)n1Cc1ccc(-c2ccccc2-c2nnn[nH]2)cc1 [Olmesartan] | 10.4 |
| CC(=O)S[C@@H]1CC2=CC(=O)CC[C@]2(C)[C@H]2CC[C@@]3(C)[C@@H](CC[C@@]34CCC(=O)O4)[C@H]12 [Spironolactone] | -0.875 |
| CN1CC[C@@H](NC(=O)Nc2ccc(C#N)cc2)C[C@@H]1c1nc2ccccc2[nH]1 | -10 |
| CCCCCCCCc1ccc(CCC(N)(CO)CO)cc1 | -21.1 |
| CC(C)(C)NC(=O)[C@@H]1C[C@@H]2CCCC[C@@H]2CN1C[C@@H](O)[C@H](Cc1ccccc1)NC(=O)[C@H](CC(N)=O)NC(=O)c1ccc2ccccc2n1 [Saquinavir mesylate] | -10.4 |
| Nc1nc(F)nc2c1ncn2[C@@H]1O[C@H](CO)[C@@H](O)[C@@H]1O [Fludarabine] | 4.33 |
| O=C(O)c1cc(/N=N/c2ccc(S(=O)(=O)Nc3ccccn3)cc2)ccc1O [Sulfasalazine] | 12.5 |
| CCOC(=O)[C@H](CCc1ccccc1)N[C@@H](C)C(=O)N1[C@H](C(=O)O)C[C@@H]2CCC[C@@H]21 [Ramipril] | 1.29 |
| CC1(C)O[C@@H]2[C@@H](CO[C@@]3(COS(N)(=O)=O)OC(C)(C)O[C@@H]23)O1 [Topiramate] | 9.54 |
| CN1CCN2c3ncccc3Cc3ccccc3C2C1 (stereo not given) [Mirtazapine] | 11.7 |
| O=C(O)CCCc1ccccc1 [Sodium 4-Phenylbutyrate] | 0.969 |
| CC1=Nc2ccc(Cl)cc2S(=O)(=O)N1 [Diazoxide] | 7.2 |
| Nc1nc(NC2CC2)c2ncn([C@H]3C=C[C@@H](CO)C3)c2n1 [Abacavir hemisulfate] | 6.96 |
| CNC(=O)c1ccccc1Sc1ccc2c(/C=C/c3ccccn3)n[nH]c2c1 [Axitinib] | -3.55 |
| Cn1cnc([N+](=O)[O-])c1Sc1ncnc2[nH]cnc12 [Azathioprine] | 7.62 |

| SMILES | 1-h baseline activity |
| --- | --- |
| COc1c(C)c2c(c(O)c1C/C=C(\C)CCC(=O)OCCN1CCOCC1)C(=O)OC2 [Mycophenolate mofetil] | -3.96 |
| CC(CCc1ccc(O)cc1)NCCc1ccc(O)c(O)c1 (stereo not given) [Dobutamine hydrochloride] | -2.47 |
| O=C(NCC1CCCCN1)c1cc(OCC(F)(F)F)ccc1OCC(F)(F)F (stereo not given) [Flecainide acetate] | -0.107 |
| CN/C(=N\CCSCc1nc[nH]c1C)NC#N [Cimetidine] | 0.11 |
| CCc1c2c(nc3ccc(OC(=O)N4CCC(N5CCCCC5)CC4)cc13)-c1cc3c(c(=O)n1C2)COC(=O)[C@]3(O)CC | -6.2 |
| Cc1cccc(CN2CCN(C(c3ccccc3)c3ccc(Cl)cc3)CC2)c1 (stereo not given) [Meclizine dihydrochloride] | 20.8 |
| CO[C@H]1/C=C/O[C@@]2(C)Oc3c(C)c(O)c4c(O)c(c5c(nc6cc(C)ccn65)c4c3C2=O)NC(=O)/C(C)=C\C=C\[C@H](C)[C@H](O)[C@@H](C)[C@@H](O)[C@@H](C)[C@H](OC(C)=O)[C@@H]1C [Rifaximin] | -1.58 |
| CCOc1nc2cccc(C(=O)O)c2n1Cc1ccc(-c2ccccc2-c2noc(=O)[nH]2)cc1 [Azilsartan] | 1.25 |
| C#C[C@]1(O)CC[C@H]2[C@@H]3CCC4=CC(=O)CC[C@@H]4[C@H]3CC[C@@]21CC [Levonorgestrel] | -8.79 |
| CCCCCOC(=O)Nc1nc(=O)n([C@@H]2O[C@H](C)[C@@H](O)[C@H]2O)cc1F [Capecitabine] | 6.82 |
| CCC(=O)O[C@]1(C(=O)SCF)[C@H](C)C[C@H]2[C@@H]3C[C@H](F)C4=CC(=O)C=C[C@]4(C)[C@@]3(F)[C@@H](O)C[C@@]21C [Fluticasone propionate] | 6.52 |
| OC(CNCC(O)C1CCc2cc(F)ccc2O1)C1CCc2cc(F)ccc2O1 (stereo not given) [Nebivolol hydrochloride] | -2.33 |
| COc1cc2nc(N3CCN(C(=O)C4COc5ccccc5O4)CC3)nc(N)c2cc1OC (stereo not given) [Doxazosin mesylate] | -6.93 |
| Cc1nc(Nc2ncc(C(=O)Nc3c(C)cccc3Cl)s2)cc(N2CCN(CCO)CC2)n1 [Dasatinib] | -12.5 |
| COC(c1ccccc1)(c1ccccc1)[C@H](Oc1nc(C)cc(C)n1)C(=O)O [Ambrisentan] | 0.292 |
| Clc1ccc(COC(Cn2ccnc2)c2ccc(Cl)cc2Cl)c(Cl)c1 (stereo not given) [Miconazole nitrate] | -19.7 |
| C[C@H](Cc1cc2c(c(C(N)=O)c1)N(CCCO)CC2)NCCOc1ccccc1OCC(F)(F)F [Silodosin] | -3.52 |
| Nc1cc(N2CCCCC2)nc(N)[n+]1[O-] [Minoxidil] | 1.13 |
| CC(C)C(=O)Nc1ccc([N+](=O)[O-])c(C(F)(F)F)c1 [Flutamide] | -9.78 |
| COc1ccc([C@@H]2Sc3ccccc3N(CCN(C)C)C(=O)[C@@H]2OC(C)=O)cc1 [Diltiazem hydrochloride] | -4.8 |
